An excerpt weighted towards active compounds, which were near 2.3% of everything screened.
Jurkat NFkB inh – inhibitors of induced NF-kB luciferase reporter, primary screen, TCR NF-kB activation inhibitor project, cell-based, luminescence, uHTS. Jurkat, PMA/ionomycin-induced NF-kB luciferase reporter. inhibition, % at 4 µM. 0.53% of 330,000 active. AID 435003, 2010; in the data active means inhibition above about 50%
EBV LMP1 NFkB – EBV LMP1-driven NF-kappaB luciferase reporter inhibitors, primary screen, cell-based, luminescence, single point | LMP1-induced NF-kappaB luciferase reporter cells | inhibition, % at 12.5 µM | 0.69% of 350,000 active; in the data active means inhibition above about 41%; inconclusive means no clear call, values can overlap the other calls;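 further: 0% = neutral control wells and 100% = reference inhibitor control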
697 NFkB inh – inhibitors of PMA/ionomycin-induced NF-kB reporter, 697 cells, primary screen, B-cell NF-kB inhibitor project, cell-based, luminescence, uHTS. 697 B-cell NF-kB luciferase reporter, 16 h. inhibition, % at 4 µM. 0.33% of 330,000 active. AID 435022, 2010; in the data active means inhibition above about 35%
Shn3 3UTR inh – reduction of Shn3 3'UTR firefly luciferase signal, primary screen, Schnurri-3 inhibitor project, cell-based, Clone20 osteoblasts, set 2; 0.52% of 360,000 active; inhibition, % at 12.5 µM; Clone20 osteoblast Shn3 3'UTR firefly luciferase, 24 h; AID 588674, 2011;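 active means mean inhibition of at least 75% with every replicate also reaching 75%; inconclusive means mean inhibition at least 75% but some replicate below; inactive means mean inhibition below 75%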;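 further: 0% = median of neutral control wells and 100% = pilot-screen positive control compound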
Gli-Sufu block – Gli-Sufu pathway antagonists, primary screen, luciferase luminescence, Sufu-KO-LIGHT cells, uHTS | Sufu-KO-LIGHT fibroblasts, Gli luciferase reporter luminescence | inhibition, % at 5 µM | 0.74% of 340,000 active;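 active means inhibition above about 55%, limit read from the data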;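 further: 0% = DMSO-treated cells and 100% = wells with medium but no cells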
MITF TRPM1 inh – inhibitors of MITF-dependent TRPM1 promoter reporter, primary screen, cell-based, SK-MEL-5, single point, luciferase; SK-MEL-5 TRPM1 promoter luciferase, 24 h; inhibition, % at 12.5 µM; 0.83% of 330,000 active; AID 488899, 2010;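 active means mean inhibition across replicates of 60% or more, whatever share of single replicates reaches that level; inconclusive means some that reach 60%, reason not given; inactive means mean inhibition across replicates below 60%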
Jurkat NFkB conf – PMA/ionomycin-induced NF-kB reporter inhibitors, Jurkat retest, confirmation, T-cell NF-kB inhibitor project, cell-based, luminescence, single concentration; Jurkat NF-kB luciferase, 16 h; 27% of 2,700 active; inhibition, % at 4 µM; shares compounds with Jurkat NFkB inh;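 active means inhibition reaching about 45% at 4 µM in either replicate, limit read from the data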;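 further: plate controls were PMA/ionomycin stimulated DMSO wells for no effect and unstimulated DMSO wells for full effect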
Active calls of the source: *; ? = inconclusive; · = no result given.

SMILES	Jurkat NFkB inh	EBV LMP1 NFkB	697 NFkB inh	Shn3 3UTR inh	Gli-Sufu block	MITF TRPM1 inh	Jurkat NFkB conf
COC(=O)c1[nH]c2ccc(F)cc2c1NS(=O)(=O)c1ccc(OC)cc1	66*	2	-44	1	2	35	47*
Cc1ccc2c(c1)S/C(=C\c1cccc[n+]1C)N2CCO	26	2	-16	-17	16	9	·
CCOC(=O)CSc1nc(-c2ccncc2)ccc1C#N	-210	-34	-118	-51	-58	-62	-75
CCn1cc(C(=O)NC2CCCc3c2cnn3-c2cccc(C)c2C)cn1 (configuration not stated)	74*	11	-26	76	·	13	66*
N#Cc1cc2cc3c(cc2nc1SCC(=O)N1CCCC1)OCCO3	-167	-32	-65	-78	-47	-75	-24
COc1cc(C(=O)N2CCN(c3ccc(C)cc3C)CC2)cc(OC)c1OC	63*	15	-93	-1	19	31	21
O=C(Nc1ccc(C2SCCS2)cc1)c1ccccc1	-150	·	-216	-113	-98	·	-110
COc1ccc(C(=O)Nc2ncccc2C)cc1S(=O)(=O)N1CCCc2ccccc21	-7	-6	21	-2	-13	17	·
CCOC(=O)N1CCN(c2c(NCc3ccc(F)cc3)c(=O)c2=O)CC1	61*	5	-9	5	-3	25	23
CCCc1cc(C(=O)Nc2cc(C)ccc2O)no1	92*	-9	32	-6	48	-69	61*
COc1ccc(/C=N/NC(=O)c2nc(-c3ccccc3)n(-c3ccccc3)n2)cc1	5	1	-1	-6	30	-12	·
O=C(Nc1ccc(-c2nc3cccnc3s2)cc1)c1ccc(Cl)nc1	-88	-19	-144	-24	-40	-90	·
CCCOc1ccc(NC(=O)c2c(-c3ccccc3)noc2C)cc1	-3	10	8	-8	-12	-4	·
c1ccc2nc(-c3ccc4c(c3)OCO4)ccc2c1	-157	-55	-203	-71	-131	·	-84
FC(F)Oc1ccc(NC(=S)NCc2cccnc2)cc1	17	8	7	9	-9	0	·
Clc1ccc(CN2CCC(c3ccccc3)CC2)cc1	-1	-1	11	-2	5	3	·
Cc1ccc(/C=N/NC(=O)c2c(C)nc3ccc(Br)cn23)cc1	50*	9	10	12	45	13	53*
COCC(=O)Nc1c(C(=O)Nc2ccc3c(c2)OCCO3)oc2ccccc12	-176	-33	-110	-55	-122	-93	-95
CCCCC(=O)NC(c1ccc(C(C)C)cc1)c1ccc2cccnc2c1O (configuration not stated)	61*	50*	-29	83	51	70*	82*
COc1ccc(CNC(=O)C(c2ccncc2)N(C(=O)Cc2cccs2)c2ccccc2)cc1 (configuration not stated)	·	0	·	-8	1	20	·
COc1ccc([N+](=O)[O-])cc1Nc1c2ccccc2nc2ccccc12	59*	14	-37	35	40	32	41
COC(=O)c1ccc(C(=O)NC2CCCc3c2cnn3-c2cc(F)cc(F)c2)nc1 (configuration not stated)	52*	6	-71	-5	-1	22	32
CCOc1ccccc1C1CC(=O)Nc2cc(C)c(C)cc21 (configuration not stated)	52*	-12	-53	21	-1	15	38
Cc1cccc(N/C=C/C(=O)c2cccs2)c1C	-167	-7	-180	-22	-73	-6	-14
COC(=O)Cc1ccc(NC(=S)NCc2cccc(OC)c2)cc1	8	3	-10	-6	2	0	·
SMILES	Jurkat NFkB inh	EBV LMP1 NFkB	697 NFkB inh	Shn3 3UTR inh	Gli-Sufu block	MITF TRPM1 inh	Jurkat NFkB conf
O=C(O)/C=C1\NC(=O)c2ccccc21	-10	3	3	-9	-11	8	·
Cc1ccc(S(=O)(=O)N2CCN(c3ncnc4scc(-c5ccccc5)c34)CC2)cc1	-6	-8	-33	24	10	29	·
O=C(CSc1nnc(-c2cccs2)o1)c1cccs1	-39	-25	-20	-43	-22	-72	·
C(=C\c1nc(-c2ccccc2)no1)/c1ccccc1	-152	-31	-202	-54	·	-40	-82
C=CCNc1nc(-c2ccc3c(c2)OCCO3)cs1	-152	-33	-181	-91	-101	-25	-8
CCCn1c(C)cc(C(=O)COc2ccc(C)nc2[N+](=O)[O-])c1C	-3	12	-8	27	21	-2	·
Cc1cccc(Nc2nc(N)nc(CCl)n2)c1C	88*	·	34	-11	81*	·	24
O=C(Nc1ccc(OC(F)F)c(Cl)c1)Nc1ccc2c(c1)OCO2	-20	-6	-53	-1	-5	-44	·
O=C(Nc1ccc2c(c1)OCO2)C(c1ccccc1)N1CCN(C(=O)c2ccco2)CC1 (configuration not stated)	-1	0	12	-1	5	-2	·
Nc1cc2c(cc1Br)[nH]c(=O)c1ccccc12	·	-109	·	83	22	93*	·
COc1ccc(C(=O)N(Cc2ccccc2)Cc2cc3cc4c(cc3[nH]c2=O)OCCO4)cc1	55*	17	-32	11	-4	13	12
Nc1c(N(CCC2=CCCCC2)C(=O)Cc2ccc(F)cc2)c(=O)[nH]c(=O)n1Cc1ccccc1	4	0	13	22	-4	0	·
O=S(=O)(O)CCS	4	7	-9	-17	-4	1	·
O=C(NN1CCOCC1)C12CC3CC(CC(C3)C1)C2	-4	0	4	-22	-4	-5	·
COc1ccccc1Cn1nc(C(=O)O)c2ccccc2c1=O	1	-2	-39	-2	11	-13	·
N/C(=N\OC(=O)c1ccc(Br)cc1)c1ccccc1	-163	-41	-178	-39	-71	-74	-103
O=C1c2ccccc2C(=O)c2c1cccc2N(CCO)CCO	-12	4	-1	0	24	5	·
COc1ccc(-c2nc(-c3cccc(C)c3)nc(N3CCN(C)CC3)c2C#N)cc1	51*	15	6	13	1	3	9
